Data on three compounds can be found in ChEMBL document CHEMBL2218924, “A broad activity screen in support of a chemogenomic map for kinase signalling research and drug discovery” (Biochem J, 2013).

For test [1], the target named is Homeodomain-interacting protein kinase 3 (Homo sapiens) (UniProt Q9H422). The note with it: at 10 µM.
The target of test [2] is T1, Serine/threonine-protein kinase haspin (Homo sapiens) (UniProt Q8TF76).
T1 sequence (whole entry): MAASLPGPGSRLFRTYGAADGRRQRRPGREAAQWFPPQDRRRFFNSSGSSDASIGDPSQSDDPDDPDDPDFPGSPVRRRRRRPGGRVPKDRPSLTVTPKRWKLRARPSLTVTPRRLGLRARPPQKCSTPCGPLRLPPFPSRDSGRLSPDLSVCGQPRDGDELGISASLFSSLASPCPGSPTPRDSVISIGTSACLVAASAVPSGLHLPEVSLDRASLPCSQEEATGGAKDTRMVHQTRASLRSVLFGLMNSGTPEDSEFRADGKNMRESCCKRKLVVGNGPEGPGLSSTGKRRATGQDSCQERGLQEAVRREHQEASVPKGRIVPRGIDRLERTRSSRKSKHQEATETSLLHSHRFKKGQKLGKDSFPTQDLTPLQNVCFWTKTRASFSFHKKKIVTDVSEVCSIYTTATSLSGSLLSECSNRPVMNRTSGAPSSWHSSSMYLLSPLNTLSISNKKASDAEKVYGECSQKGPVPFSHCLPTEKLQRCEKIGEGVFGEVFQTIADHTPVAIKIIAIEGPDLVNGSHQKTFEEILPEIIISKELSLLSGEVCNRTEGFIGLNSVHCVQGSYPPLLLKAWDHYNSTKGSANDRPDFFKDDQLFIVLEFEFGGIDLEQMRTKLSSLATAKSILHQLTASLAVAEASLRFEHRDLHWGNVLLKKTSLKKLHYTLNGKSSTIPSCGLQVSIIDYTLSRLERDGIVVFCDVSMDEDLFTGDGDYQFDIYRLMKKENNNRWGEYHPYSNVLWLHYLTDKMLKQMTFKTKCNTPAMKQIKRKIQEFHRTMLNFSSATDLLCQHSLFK
The note with it: at 1 µM.

Test [3] addresses T1, Serine/threonine-protein kinase haspin (Homo sapiens). As to conditions: at 10 µM; call rule not given here.
Test [4] deals with Tyrosine-protein kinase HCK (Homo sapiens) (UniProt P08631). As to conditions: at 1 µM.
Chain of Tyrosine-protein kinase HCK (Homo sapiens) (P08631 2-526 limits assumed): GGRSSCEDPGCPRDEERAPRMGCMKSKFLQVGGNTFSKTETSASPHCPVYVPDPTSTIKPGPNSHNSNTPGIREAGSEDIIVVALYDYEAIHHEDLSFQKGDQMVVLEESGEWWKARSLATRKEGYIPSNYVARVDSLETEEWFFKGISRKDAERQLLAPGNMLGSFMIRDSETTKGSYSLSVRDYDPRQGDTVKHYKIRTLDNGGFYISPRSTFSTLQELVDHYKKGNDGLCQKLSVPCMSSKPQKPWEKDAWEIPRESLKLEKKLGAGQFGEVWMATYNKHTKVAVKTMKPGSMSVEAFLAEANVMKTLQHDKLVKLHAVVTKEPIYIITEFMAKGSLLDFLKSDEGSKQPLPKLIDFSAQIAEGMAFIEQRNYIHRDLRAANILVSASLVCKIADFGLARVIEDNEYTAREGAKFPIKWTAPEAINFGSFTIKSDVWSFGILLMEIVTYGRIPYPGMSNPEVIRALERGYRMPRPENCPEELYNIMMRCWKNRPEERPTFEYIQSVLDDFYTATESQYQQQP
The target is the same in test [5]. As to conditions: at 10 µM.
Test [6] shares this target. As to conditions: at 1 µM. This is another data set of the same source.
Test [7] has the same target. As to conditions: at 10 µM. The source holds these as a separate data set.
Test [8] addresses Insulin-like growth factor 1 receptor (Homo sapiens) (UniProt P08069). The note with it: at 1 µM.
Test [9] has the same target. As to conditions: at 10 µM.
Test [10] addresses T2, Protein kinase C zeta type (Homo sapiens) (UniProt Q05513).
T2 sequence (whole entry): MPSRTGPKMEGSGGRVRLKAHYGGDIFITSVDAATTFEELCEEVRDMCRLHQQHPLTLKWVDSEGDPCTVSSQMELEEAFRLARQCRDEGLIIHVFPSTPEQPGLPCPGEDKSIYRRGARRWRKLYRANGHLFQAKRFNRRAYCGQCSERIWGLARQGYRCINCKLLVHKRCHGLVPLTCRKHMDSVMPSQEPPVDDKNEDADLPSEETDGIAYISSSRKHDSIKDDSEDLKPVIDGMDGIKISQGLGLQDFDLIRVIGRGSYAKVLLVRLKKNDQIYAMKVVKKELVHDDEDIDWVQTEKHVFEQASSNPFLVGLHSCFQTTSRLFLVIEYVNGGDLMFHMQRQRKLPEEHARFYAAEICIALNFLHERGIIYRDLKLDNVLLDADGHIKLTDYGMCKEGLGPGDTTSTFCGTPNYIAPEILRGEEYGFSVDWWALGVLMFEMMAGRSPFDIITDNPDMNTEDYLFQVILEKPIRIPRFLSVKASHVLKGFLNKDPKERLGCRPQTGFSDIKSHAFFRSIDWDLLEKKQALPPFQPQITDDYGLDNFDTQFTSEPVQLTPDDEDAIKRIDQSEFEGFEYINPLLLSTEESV
The note with it: at 10 µM.

In test [11] the target is Protein kinase C eta type (Homo sapiens) (UniProt P24723). The note with it: at 1 µM.
Chain of Protein kinase C eta type (Homo sapiens) (P24723 whole entry): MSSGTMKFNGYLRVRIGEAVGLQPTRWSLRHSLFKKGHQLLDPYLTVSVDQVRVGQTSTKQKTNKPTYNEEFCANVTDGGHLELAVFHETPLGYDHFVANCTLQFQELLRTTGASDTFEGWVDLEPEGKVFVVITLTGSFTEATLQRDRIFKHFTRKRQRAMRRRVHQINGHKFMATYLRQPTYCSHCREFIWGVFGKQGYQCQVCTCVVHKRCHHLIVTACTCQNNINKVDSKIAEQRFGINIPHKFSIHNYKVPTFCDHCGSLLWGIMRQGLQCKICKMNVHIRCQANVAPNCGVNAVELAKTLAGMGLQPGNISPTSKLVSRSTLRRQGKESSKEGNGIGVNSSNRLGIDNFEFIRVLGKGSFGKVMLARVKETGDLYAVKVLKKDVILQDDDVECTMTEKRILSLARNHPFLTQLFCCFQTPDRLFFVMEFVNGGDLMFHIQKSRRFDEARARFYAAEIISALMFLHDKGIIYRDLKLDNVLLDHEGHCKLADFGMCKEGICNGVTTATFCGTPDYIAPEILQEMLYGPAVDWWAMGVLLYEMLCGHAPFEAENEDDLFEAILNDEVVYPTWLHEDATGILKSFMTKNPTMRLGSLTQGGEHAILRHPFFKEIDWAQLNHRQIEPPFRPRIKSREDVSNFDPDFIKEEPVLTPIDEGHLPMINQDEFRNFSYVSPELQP
The target is the same in test [12]. As to conditions: at 10 µM.
The target of test [13] is Protein kinase C theta type (Homo sapiens) (UniProt Q04759). The note with it: at 1 µM.
Chain of Protein kinase C theta type (Homo sapiens) (Q04759 whole entry, looked up): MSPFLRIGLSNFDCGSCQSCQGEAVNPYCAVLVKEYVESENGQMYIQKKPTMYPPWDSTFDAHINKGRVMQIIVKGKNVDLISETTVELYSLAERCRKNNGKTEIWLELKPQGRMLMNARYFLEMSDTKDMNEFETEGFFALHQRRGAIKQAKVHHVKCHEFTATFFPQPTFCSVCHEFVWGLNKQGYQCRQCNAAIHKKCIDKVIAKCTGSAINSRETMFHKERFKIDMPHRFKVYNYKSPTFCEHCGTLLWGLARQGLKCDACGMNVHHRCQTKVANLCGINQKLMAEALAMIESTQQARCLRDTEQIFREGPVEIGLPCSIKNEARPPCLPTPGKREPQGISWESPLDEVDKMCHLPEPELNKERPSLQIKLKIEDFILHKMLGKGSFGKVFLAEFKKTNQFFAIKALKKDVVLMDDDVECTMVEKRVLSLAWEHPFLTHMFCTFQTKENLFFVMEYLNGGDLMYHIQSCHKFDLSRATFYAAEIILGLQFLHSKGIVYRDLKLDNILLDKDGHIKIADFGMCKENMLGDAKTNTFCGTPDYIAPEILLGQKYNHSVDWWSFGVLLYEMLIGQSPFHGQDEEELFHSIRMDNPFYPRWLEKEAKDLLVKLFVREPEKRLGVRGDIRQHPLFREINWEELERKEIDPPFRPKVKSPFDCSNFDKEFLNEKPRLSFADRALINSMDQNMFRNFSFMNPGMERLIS
The target is the same in test [14]. As to conditions: at 10 µM.
The target in test [15] is T3, Protein kinase C iota type (Homo sapiens) (UniProt P41743).
T3 sequence (whole entry): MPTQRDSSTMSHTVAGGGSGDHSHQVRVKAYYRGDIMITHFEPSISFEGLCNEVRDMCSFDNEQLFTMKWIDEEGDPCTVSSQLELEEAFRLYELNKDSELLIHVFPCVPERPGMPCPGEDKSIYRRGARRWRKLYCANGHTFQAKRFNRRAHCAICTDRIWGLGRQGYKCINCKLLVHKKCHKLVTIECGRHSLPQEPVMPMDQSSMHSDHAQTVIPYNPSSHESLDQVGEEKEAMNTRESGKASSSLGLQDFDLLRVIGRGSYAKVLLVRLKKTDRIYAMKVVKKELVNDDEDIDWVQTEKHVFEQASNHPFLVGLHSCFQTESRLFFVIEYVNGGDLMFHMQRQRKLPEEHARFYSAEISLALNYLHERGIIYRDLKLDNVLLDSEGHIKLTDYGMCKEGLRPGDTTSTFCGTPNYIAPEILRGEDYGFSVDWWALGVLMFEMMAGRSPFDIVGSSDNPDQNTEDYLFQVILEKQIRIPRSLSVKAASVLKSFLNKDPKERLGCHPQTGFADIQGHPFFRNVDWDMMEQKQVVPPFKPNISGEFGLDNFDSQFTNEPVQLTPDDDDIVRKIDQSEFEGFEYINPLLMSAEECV
The note with it: at 1 µM.

The target in test [16] is T3, Protein kinase C iota type (Homo sapiens). As to conditions: at 10 µM.
For test [17], the target named is T4, Serine/threonine-protein kinase D1 (Homo sapiens) (UniProt Q15139).
T4 sequence (whole entry): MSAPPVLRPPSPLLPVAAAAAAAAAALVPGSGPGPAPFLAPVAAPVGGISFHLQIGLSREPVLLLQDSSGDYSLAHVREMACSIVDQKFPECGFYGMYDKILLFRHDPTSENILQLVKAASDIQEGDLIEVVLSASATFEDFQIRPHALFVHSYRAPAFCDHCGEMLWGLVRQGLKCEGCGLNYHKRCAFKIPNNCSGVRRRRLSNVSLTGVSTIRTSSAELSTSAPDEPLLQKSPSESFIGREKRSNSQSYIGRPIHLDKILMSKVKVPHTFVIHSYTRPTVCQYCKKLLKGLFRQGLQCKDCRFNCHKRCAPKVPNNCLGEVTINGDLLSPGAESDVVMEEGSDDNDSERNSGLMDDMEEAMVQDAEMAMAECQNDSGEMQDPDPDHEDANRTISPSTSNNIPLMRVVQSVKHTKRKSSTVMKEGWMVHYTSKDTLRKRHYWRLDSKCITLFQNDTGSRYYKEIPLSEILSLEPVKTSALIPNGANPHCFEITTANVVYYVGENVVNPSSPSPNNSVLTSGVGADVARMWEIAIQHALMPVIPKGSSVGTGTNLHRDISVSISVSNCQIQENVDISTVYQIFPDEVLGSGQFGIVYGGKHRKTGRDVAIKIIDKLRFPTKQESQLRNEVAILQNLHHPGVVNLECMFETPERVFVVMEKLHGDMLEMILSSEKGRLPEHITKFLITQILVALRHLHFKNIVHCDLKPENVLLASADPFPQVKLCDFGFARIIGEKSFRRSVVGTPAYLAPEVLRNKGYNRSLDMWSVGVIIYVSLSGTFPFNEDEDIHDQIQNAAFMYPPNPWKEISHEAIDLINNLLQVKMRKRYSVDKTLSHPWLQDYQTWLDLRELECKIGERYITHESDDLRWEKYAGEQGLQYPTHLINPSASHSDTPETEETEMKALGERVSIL
As to conditions: at 1 µM.

For test [18], the target named is T4, Serine/threonine-protein kinase D1 (Homo sapiens). The note with it: at 10 µM.
Test [19] deals with T5, Serine/threonine-protein kinase D2 (Homo sapiens) (UniProt Q9BZL6).
T5 sequence (whole entry): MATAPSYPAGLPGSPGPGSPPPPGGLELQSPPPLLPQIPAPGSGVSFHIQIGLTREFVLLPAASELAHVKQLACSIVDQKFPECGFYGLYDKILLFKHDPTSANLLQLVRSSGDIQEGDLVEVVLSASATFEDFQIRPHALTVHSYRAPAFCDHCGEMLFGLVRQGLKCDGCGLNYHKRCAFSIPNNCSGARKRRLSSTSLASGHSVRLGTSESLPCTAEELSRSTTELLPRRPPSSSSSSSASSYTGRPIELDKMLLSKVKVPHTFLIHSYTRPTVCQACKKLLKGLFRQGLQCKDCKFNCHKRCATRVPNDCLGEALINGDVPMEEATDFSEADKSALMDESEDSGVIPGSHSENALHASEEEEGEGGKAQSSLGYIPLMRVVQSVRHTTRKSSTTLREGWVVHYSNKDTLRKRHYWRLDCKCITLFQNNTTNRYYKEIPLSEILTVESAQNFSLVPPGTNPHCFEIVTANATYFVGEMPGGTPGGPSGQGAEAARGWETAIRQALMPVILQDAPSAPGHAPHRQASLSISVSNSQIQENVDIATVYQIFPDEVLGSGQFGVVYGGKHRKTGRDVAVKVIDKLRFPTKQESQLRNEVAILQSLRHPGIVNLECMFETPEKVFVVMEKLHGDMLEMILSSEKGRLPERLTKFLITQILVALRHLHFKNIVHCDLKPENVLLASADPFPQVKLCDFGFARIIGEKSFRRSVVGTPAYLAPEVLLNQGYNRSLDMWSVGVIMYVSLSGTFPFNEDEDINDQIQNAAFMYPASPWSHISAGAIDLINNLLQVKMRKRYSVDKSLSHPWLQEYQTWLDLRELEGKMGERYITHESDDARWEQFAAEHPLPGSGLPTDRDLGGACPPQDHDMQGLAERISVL
The note with it: at 1 µM.

Test [20] has as its target T5, Serine/threonine-protein kinase D2 (Homo sapiens). As to conditions: at 10 µM.

Chain of Homeodomain-interacting protein kinase 3 (Homo sapiens) (Q9H422 whole entry, looked up): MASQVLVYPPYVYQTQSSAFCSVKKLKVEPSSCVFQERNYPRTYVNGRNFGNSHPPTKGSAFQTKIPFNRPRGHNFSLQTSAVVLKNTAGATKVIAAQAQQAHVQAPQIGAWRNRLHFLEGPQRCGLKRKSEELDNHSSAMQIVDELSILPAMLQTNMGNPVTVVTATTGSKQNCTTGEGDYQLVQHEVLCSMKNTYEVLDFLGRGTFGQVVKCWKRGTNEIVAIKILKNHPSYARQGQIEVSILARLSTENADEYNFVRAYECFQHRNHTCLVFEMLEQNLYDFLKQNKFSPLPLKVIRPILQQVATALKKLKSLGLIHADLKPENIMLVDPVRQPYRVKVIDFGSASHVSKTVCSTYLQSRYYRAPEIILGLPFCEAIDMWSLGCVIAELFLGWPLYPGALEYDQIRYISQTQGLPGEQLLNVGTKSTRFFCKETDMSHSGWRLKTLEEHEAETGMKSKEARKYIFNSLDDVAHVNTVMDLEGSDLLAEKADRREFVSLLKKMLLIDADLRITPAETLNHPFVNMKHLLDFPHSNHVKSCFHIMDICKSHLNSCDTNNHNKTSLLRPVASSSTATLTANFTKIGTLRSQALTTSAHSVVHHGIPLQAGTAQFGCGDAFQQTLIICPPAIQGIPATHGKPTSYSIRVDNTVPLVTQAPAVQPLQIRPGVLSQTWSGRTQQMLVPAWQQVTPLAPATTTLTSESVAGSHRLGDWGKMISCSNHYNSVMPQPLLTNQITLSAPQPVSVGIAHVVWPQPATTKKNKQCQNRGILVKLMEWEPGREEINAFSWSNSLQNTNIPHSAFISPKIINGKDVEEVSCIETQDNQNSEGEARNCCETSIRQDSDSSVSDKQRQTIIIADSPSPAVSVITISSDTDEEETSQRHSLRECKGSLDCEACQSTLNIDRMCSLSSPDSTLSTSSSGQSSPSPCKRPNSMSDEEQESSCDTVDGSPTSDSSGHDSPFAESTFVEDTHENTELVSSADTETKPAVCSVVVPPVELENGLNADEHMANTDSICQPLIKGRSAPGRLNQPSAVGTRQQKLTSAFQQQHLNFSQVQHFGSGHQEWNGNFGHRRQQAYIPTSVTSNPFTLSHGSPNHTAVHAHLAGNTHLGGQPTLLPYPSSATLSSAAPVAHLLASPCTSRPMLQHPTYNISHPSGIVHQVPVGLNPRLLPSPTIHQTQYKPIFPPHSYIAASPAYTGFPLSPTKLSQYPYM
Chain of Insulin-like growth factor 1 receptor (Homo sapiens) (P08069 31-736 limits assumed): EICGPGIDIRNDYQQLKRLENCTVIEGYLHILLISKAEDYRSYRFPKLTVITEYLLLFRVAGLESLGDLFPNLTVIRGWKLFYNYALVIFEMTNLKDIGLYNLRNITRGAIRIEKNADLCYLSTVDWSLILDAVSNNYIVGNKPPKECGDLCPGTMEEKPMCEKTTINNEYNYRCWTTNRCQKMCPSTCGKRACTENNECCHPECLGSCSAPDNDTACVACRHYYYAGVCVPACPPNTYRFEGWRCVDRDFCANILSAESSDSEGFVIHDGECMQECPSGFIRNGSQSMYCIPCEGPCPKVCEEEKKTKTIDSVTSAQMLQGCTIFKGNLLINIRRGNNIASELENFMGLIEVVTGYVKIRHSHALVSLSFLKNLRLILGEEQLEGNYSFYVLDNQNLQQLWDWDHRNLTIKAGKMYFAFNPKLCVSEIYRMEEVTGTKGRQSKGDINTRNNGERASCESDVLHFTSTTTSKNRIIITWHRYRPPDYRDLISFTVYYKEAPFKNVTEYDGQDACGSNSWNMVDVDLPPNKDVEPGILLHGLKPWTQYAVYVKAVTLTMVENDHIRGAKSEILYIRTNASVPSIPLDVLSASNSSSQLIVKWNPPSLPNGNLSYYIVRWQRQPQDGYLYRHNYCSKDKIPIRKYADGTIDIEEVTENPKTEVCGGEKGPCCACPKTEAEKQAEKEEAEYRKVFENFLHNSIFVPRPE
Chain of Insulin-like growth factor 1 receptor (Homo sapiens) (P08069 741-1367 limits assumed): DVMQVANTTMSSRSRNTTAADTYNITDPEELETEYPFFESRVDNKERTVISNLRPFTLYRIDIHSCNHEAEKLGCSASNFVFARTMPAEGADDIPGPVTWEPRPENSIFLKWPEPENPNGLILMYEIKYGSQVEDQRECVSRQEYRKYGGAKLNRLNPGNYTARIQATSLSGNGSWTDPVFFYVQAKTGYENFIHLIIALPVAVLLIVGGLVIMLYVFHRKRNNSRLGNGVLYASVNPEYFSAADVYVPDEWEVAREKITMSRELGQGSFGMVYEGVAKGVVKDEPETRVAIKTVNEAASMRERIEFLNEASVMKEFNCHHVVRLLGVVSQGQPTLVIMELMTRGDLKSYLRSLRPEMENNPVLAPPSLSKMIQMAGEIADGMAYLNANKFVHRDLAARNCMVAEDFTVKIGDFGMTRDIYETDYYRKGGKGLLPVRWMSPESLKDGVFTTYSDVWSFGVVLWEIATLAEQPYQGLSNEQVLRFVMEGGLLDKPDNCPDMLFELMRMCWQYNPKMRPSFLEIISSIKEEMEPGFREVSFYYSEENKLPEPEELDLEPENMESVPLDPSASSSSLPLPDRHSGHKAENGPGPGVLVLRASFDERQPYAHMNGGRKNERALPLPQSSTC

As a reminder, the residual activity is the signal under treatment as a percentage of the control signal. For `Cc1ccc(S(=O)(=O)/C=C/C#N)cc1`, the residual activity in test [1] was 98%; in test [2] it was 94%; in test [3] it was 102%; in test [4], 87%; in [5], 82%; in test [6], 98%. The residual activity in test [7] stood at 97%; in test [8] it was 75%; in test [9] it was 107%; in test [10], 96%; in test [11], 80%; in test [12], 90%. For the same compound, the residual activity in [13] was 97%; in [14], 77%; in [15] it was 109% (inactive); in test [16], 100%; in [17], 98%; in test [18] it was 84%. Besides, the residual activity in test [19] came out at 108%; in [20], 102%.

Take `COc1ccc(OC)c2c(=S)c3ccccc3[nH]c12`: the residual activity in test [1] was found to be 73%; in test [2] it was 114%; in test [3], 56%; in test [4], 85%; in test [5], 70%; in test [6], 101%. The residual activity in [7] is 95%; in test [8], 103%; in test [9], 136%; in [10] it was 86%; in test [11], 77%; in [12], 63%. The residual activity was 81% in test [13]; 89% in [14]; 109% (inactive) in test [15]; 80% in [16]; 96% in [17]; 73% in test [18]. In addition, the figures for the residual activity in test [19] and in test [20] were 108% and 84%, respectively.

For the compound `C[C@@H](N)[C@H]1CC[C@H](C(=O)Nc2ccncc2)CC1`, the residual activity in test [1] is 95%; in test [2], 109%; in [3], 97%; in [5], 94%; in test [6] it was 91%; in test [7], 97%. Besides, the residual activity is 111% in [8]; 109% in test [9]; 76% in test [10]; 26% in test [11]; 5% in test [12]; 63% in test [13]. Moreover, the residual activity was 17% in test [14]; 101% (inactive) in [15]; 93% in test [16]; 100% in [17]; 112% in test [20].
